PubChem BioAssay (Tox21)
Inconclusive results are not listed. Active and inactive are the calls of the source. Unless noted, calls come from the whole dose curve; as a rule, active = well fitted curve in the direction sought with a large enough effect in the repeat runs; inconclusive = weak or mixed curves; inactive = no such curve, though single readings can be large; an effect the other way counts as inactive or inconclusive.

How the values were obtained:
[1] = qHTS assay to identify small molecule antagonists of the sonic hedgehog signaling (Shh) pathway (AID 1259369; calls by dose curve; note: nearly all actives have a fitted effect of over 45% in size)
In short: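 Screening used 3T3Gli1-Luc cells at 2,000 per well, compounds delivered in DMSO, and conditioned medium as agonist stimulus; plates incubated 24hr at 37 C and 5% CO2 before a 30min luciferase step.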

[2] = qHTS assay to identify small molecule agonists of the androgen receptor (AR) signaling pathway in the presence of an antagonist - cell viability counter screen (AID 1259379);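 note: MDA-kb2 human breast cancer cells carrying an MMTV luciferase reporter; series mostly up to about 92 µM; nearly all actives have a fitted effect of over 25% in size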
In short: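 In MDA-kb2 cells (human breast carcinoma, MMTV-luciferase), compounds at 15 concentrations plus 3.0uM nilutamide; 16 hr, 37C, 0% CO2; CellTiter-Fluor fluorescence read for viability.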

[3] = qHTS assay to identify small molecule agonists of the estrogen receptor beta (ER-beta) signaling pathway - cell viability counter screen (AID 1259380); note: nearly all actives have a fitted effect of over 30% in size
In short: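 Viability of ER-beta-UAS-bla HEK293T cells was determined by CellTiter-Glo luminescence following 16 hr treatment with test compounds at 37C.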

[4] = qHTS assay to identify small molecule antagonists of the estrogen receptor beta (ER-beta) signaling pathway - cell viability counter screen (AID 1259382);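 note: HEK293T cells carrying ER-beta-UAS-bla reporter stimulated with estradiol; series mostly up to about 92 µM; nearly all actives have a fitted effect of over 55% in size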
In short: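 Tox21 10K library tested in qHTS format on ER-beta-bla HEK293T cells stimulated with 1nM E2; 16 hr treatment at 37C. Same-well CellTiter-Glo luminescence served as the cell viability measure.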

[5] = target: Thyrotropin receptor (Homo sapiens) (UniProt P16473); assay: qHTS assay to identify small molecule antagonists of the thyroid stimulating hormone receptor (TSHR) signaling pathway (AID 1259385; calls by dose curve; note: nearly all actives have a fitted effect of over 20% in size)
Sequence of Thyrotropin receptor (Homo sapiens) (P16473 whole entry, looked up): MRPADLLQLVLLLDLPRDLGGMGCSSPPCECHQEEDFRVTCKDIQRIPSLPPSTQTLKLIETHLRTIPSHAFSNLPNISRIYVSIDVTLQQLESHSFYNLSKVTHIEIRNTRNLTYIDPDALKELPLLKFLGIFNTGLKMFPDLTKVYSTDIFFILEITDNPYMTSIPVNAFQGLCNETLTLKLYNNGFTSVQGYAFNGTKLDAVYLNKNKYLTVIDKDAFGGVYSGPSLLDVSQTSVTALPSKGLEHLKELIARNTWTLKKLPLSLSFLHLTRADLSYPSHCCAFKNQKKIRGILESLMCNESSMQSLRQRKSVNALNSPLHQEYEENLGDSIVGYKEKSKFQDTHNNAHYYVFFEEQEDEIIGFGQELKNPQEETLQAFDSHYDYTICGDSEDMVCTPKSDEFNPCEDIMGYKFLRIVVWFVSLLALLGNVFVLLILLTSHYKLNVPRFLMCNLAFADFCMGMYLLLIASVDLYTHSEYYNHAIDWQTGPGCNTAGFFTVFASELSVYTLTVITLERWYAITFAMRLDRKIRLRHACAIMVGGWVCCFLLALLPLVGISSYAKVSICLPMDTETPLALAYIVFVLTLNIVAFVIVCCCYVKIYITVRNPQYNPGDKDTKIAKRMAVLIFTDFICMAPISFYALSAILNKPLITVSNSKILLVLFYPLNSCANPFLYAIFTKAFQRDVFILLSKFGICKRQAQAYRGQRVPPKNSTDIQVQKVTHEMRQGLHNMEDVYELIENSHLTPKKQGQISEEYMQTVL
In short: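 Antagonist mode: compound-treated TSHR-expressing HEK293 cells were stimulated with 1.5 ng/mL TSH (final) in presence of Ro20-1724 for 30 min at RT. HTRF cAMP detection after 1 h; each compound tested at 15 concentrations, triplicate.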

[6] = qHTS assay to identify small molecule agonists of the estrogen receptor alpha (ER-alpha) signaling pathway in the presence of an antagonist - cell viability counter screen (AID 1259386);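 note: series mostly up to about 92 µM; cells exposed to compounds for 22 h at 37 °C before the viability read; nearly all actives have a fitted effect of over 30% in size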
In short: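 Fluorescent CellTiter-Fluor viability signal from VM7Luc4E2 cells, with the reagent added during the final hour of a 22hr compound exposure at 37C in the presence of 10.0nM ICI-182,780.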

[7] = target: Progesterone receptor (Homo sapiens) (UniProt P06401); assay: qHTS assay to identify small molecule agonists of the progesterone receptor (PR) signaling pathway (AID 1346784; calls by dose curve; note: nearly all actives have a fitted effect of over 30% in size)
Sequence of Progesterone receptor (Homo sapiens) (P06401 whole entry, looked up): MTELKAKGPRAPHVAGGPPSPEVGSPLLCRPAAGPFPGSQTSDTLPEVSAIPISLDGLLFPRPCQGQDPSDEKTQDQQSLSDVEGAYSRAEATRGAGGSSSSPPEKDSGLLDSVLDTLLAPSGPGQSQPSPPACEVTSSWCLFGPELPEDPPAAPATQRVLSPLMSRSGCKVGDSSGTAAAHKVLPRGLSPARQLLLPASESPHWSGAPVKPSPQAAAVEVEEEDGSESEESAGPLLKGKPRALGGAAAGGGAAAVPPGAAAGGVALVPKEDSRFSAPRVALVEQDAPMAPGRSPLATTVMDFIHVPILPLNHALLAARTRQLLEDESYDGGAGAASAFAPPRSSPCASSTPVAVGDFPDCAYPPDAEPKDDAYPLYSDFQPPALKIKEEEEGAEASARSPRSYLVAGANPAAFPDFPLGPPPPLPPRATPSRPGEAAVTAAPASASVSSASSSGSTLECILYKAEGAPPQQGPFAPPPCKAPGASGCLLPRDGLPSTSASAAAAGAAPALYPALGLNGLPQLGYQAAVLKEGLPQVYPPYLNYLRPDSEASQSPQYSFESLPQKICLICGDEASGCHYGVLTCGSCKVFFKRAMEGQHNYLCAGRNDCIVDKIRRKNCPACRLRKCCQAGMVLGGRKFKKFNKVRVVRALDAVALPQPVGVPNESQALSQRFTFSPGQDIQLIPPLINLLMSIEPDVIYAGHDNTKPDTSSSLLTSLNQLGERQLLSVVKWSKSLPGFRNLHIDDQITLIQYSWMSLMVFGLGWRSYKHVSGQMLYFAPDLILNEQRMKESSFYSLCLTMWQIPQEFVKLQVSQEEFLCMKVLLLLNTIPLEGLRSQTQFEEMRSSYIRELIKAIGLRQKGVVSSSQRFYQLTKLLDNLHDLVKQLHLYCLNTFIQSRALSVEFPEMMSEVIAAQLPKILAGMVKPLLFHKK
In short: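 The screen uses PR-UAS-bla HEK 293T cells in charcoal-stripped serum (2%). Compounds are applied for 16 hr at 37C after a 6 hr pre-incubation, and reporter activity is detected with a FRET beta-lactamase substrate after 2 hr at room temperature.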

[8] = target: Progesterone receptor (Homo sapiens) (UniProt P06401); assay: qHTS assay to identify small molecule antagonists of the progesterone receptor (PR) signaling pathway (AID 1346795; active = well fitted inhibition curve with a large enough effect in the signal ratio in the repeat runs, not every such curve was filed as active; the % refers to the signal ratio)
In short: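 After 6 hr plating at 37C in 2% stripped-serum medium, PR-UAS-bla HEK293T cells got compounds, then 1 nM R5020. Sixteen hours later, LiveBLAzer substrate was applied for 2 hr at room temperature and fluorescence was recorded.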

[9] = qHTS assay to identify small molecule agonists of the progesterone receptor (PR) signaling pathway - cell viability counter screen (AID 1346799; calls by dose curve; note: nearly all actives have a fitted effect of over 45% in size)
In short: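 Viability was scored by ATP luminescence (CellTiter-Glo, 30 min, room temperature) in the same wells used for the reporter readout, after 16 hr compound exposure of PR-UAS-bla HEK293T cells.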

[10] = qHTS assay to identify small molecule antagonists of the TGF-beta/Smad signaling pathway - cell viability counter screen (AID 1346824); note: nearly all actives have a fitted effect of over 50% in size
In short: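 Cytotoxicity counter-screen run in the same wells as the beta-lactamase Smad reporter read: CellTiter-Glo luminescence after 30 min at room temperature. HEK 293T SBE-bla cells had 5 hr compound exposure at 37 C with TGF-beta1 (0.25 ng/mL stock).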

[11] = qHTS assay to identify small molecule agonists of the TGF-beta/Smad signaling pathway (AID 1346859; active = well fitted activation curve with a large enough effect in the signal ratio in the repeat runs, not every such curve was filed as active; the % refers to the signal ratio; note: series mostly up to about 77 µM)
In short: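 Dual-wavelength fluorescence (460/530 nm emission) quantified beta-lactamase expression under the Smad binding element in HEK 293T cells following 5 hr compound treatment at 37 C.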

[12] = target: Thyrotropin-releasing hormone receptor (Homo sapiens) (UniProt P34981); assay: qHTS assay to identify small molecule antagonists of the thyrotropin-releasing hormone receptor (TRHR) signaling pathway (AID 1346877; active = well fitted inhibition curve with a large enough effect in the repeat runs, not every such curve was filed as active; note: series mostly up to about 51 µM)
Sequence of Thyrotropin-releasing hormone receptor (Homo sapiens) (P34981 whole entry, looked up): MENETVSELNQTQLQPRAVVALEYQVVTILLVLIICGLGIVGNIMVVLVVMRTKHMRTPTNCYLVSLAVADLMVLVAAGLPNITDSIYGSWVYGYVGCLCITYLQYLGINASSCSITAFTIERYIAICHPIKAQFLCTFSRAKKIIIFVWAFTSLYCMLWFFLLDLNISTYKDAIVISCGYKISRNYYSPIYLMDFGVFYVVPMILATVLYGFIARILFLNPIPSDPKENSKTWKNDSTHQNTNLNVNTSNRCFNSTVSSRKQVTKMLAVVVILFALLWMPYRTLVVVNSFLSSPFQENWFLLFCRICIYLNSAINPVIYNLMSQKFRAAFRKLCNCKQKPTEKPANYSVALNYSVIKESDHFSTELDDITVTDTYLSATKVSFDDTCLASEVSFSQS
In short: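 In this cell-based calcium flux format, HEK293 cells expressing TRHR received test compound for 5 min before the agonist TRH (1 nM final). Dye loading lasted 2 h at 37 °C.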

[13] = target: Thyrotropin-releasing hormone receptor (Homo sapiens) (UniProt P34981); assay: qHTS assay to identify small molecule agonists of the thyrotropin-releasing hormone receptor (TRHR) signaling pathway (AID 1346891; calls by dose curve; note: series mostly up to about 58 µM)
In short: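 Kinetic fluorescence (3 min, 1 s intervals) reported intracellular calcium after compound transfer onto TRHR-Hek293 cells pre-loaded with dye for 2 h at 37 °C.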

[14] = qHTS assay to identify small molecule antagonists of the progesterone receptor (PR) signaling pathway - cell viability counter screen (AID 1346798); note: series mostly up to about 92 µM; nearly all actives have a fitted effect of over 50% in size
In short: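 Viability was determined by ATP-based luminescence (CellTiter-Glo) in PR-UAS-bla HEK293T cells cultured in 2% charcoal-stripped serum and incubated 16 hr with compounds under R5020 stimulation.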

[15] = qHTS assay to identify small molecule agonists of the TGF-beta/Smad signaling pathway - cell viability counter screen (AID 1346829); note: top concentration of the series differs between compounds; nearly all actives have a fitted effect of over 45% in size
In short: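 Tox21 qHTS format: SBE-bla HEK 293T cells treated with DMSO-dissolved compounds for 5 hr; CellTiter-Glo luminescence after 30 min at room temperature.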

[16] = target: Estrogen receptor (Homo sapiens) (UniProt P03372); assay: qHTS assay to identify small molecule agonists of the estrogen receptor alpha (ER-alpha) signaling pathway in the presence of an antagonist (AID 1259383; calls by dose curve; note: top concentration of the series differs between compounds; nearly all actives have a fitted effect of over 15% in size)
Sequence of Estrogen receptor (Homo sapiens) (P03372 whole entry, looked up): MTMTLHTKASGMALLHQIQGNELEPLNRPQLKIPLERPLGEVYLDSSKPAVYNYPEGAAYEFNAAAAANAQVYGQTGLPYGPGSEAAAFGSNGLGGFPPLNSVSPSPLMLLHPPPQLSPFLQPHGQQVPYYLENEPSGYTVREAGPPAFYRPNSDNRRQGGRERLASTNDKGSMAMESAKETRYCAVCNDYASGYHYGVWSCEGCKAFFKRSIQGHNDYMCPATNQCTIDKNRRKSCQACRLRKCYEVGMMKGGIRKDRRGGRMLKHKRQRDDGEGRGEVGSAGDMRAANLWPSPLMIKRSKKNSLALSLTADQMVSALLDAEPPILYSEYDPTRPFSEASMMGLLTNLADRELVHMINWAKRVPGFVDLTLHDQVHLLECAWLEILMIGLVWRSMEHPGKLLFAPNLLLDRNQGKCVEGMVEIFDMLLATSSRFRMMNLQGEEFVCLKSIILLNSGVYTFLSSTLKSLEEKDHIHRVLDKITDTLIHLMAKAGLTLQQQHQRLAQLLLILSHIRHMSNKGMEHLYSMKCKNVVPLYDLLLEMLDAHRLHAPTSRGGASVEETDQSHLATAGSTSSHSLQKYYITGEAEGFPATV
In short: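 In VM7Luc4E2 cells, 4,000 per well, compounds at 15 concentrations were co-incubated 22hr at 37C with 10.0nM final ICI-182,780. Luminescence from the stably transfected 4×ERE-luciferase reporter was recorded 30min after ONE-Glo addition.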

[17] = qHTS assay to identify small molecule agonists or antagonists of the thyroid stimulating hormone receptor (TSHR) signaling pathway - wild type cell line counter screen (AID 1259384; calls by dose curve)
In short: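 Counter screen in untransfected Hek293: compounds (15-point titration, triplicate) plus phosphodiesterase inhibitor Ro20-1724 added after 18 h plating; 30 min RT. Intracellular cAMP via competitive d2/cryptate immunoassay, 1 h incubation.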
% is set by controls: 0 for no effect and ±100 for the full control effect.

Clc1c(Cl)c(Cl)c(Cl)c(Cl)c1Cl
inactive: activity change, negative = inhibition [1] 3.84% [at 8.39 µM] | activity change, negative = cytotoxicity [2] 1.03% [at 8.39 µM] | activity change, negative = cytotoxicity [3] 0.531% [at 8.39 µM] | activity change, negative = cytotoxicity [4] 8.34% [at 8.39 µM] | activity change, negative = inhibition [5] 2.16% [at 8.39 µM] | activity change, negative = cytotoxicity [6] 1.86% [at 8.39 µM] | activation [7] -0.806% [at 8.39 µM] | activity change, negative = inhibition [8] -1.77% [at 8.39 µM] | activity change, negative = cytotoxicity [9] 14.7% [at 8.39 µM] | viability change, negative = cytotoxic [10] 1.21% [at 6.97 µM] | activation [11] -0.619% [at 6.97 µM] | activity, negative = inhibition [12] 0.118% [at 4.65 µM] | activation [13] -0.641% [at 5.23 µM]

O.O.O.O.O.O.O=S(=O)([O-])[O-].[Ni+2]
inactive: Potency [1] | Potency [2] | Potency [3] | Potency [4] | Potency [14] | Potency [10] | outcome [11]

O.O.O.O.O.O.O.O=S(=O)([O-])[O-].[Co+2]
inactive: Potency [1] | Potency [2] | Potency [3] | Potency [4] | Potency [10] | Potency [15] | outcome [11]

CCCCn1cc[n+](C)c1.[Cl][Fe-]([Cl])([Cl])[Cl]
inactive: Potency [1] | Potency [2] | Potency [3] | Potency [4] | Potency [6] | Potency [14] | Potency [10] | Potency [15] | outcome [11]

COc1c2c(cc3c1OCO3)CCN(C)C2
inactive: Potency [1] | Potency [2] | Potency [3] | Potency [4] | Potency [16] | Potency [17] | Potency [5] | Potency [6] | Potency [7] | Potency [8] | Potency [9] | Potency [10] | Potency [15] | outcome [11] | Potency [12] | Potency [13]

c1csc(-c2ccc(-c3cccs3)s2)c1
inactive: Potency [1] | Potency [2] | Potency [3] | Potency [4] | Potency [5] | Potency [6] | Potency [7] | Potency [14] | Potency [9] | Potency [10] | Potency [15] | Potency [13]

CC(=O)[O-].CC(=O)[O-].CC(=O)[O-].[Sb+3]
inactive: activity change, negative = inhibition [1] 2.99% [at 3.27 µM] | activity change, negative = cytotoxicity [2] 3.2% [at 3.27 µM] | activity change, negative = cytotoxicity [3] 2.42% [at 3.32 µM] | activity change, negative = cytotoxicity [4] -1.85% [at 3.27 µM] | activity change, negative = cytotoxicity [6] -1.24% [at 3.27 µM] | activation [7] 3.93% [at 3.27 µM] | activity change, negative = inhibition [8] -5.92% [at 3.27 µM] | activity change, negative = cytotoxicity [14] 10.2% [at 3.27 µM] | activity change, negative = cytotoxicity [9] 7.1% [at 3.27 µM] | viability change, negative = cytotoxic [10] -1.18% [at 2.72 µM] | activity change, negative = cytotoxicity [15] 2.52% [at 2.72 µM] | activation [11] -3.71% [at 2.72 µM]

CN=C=O
inactive: Potency [1] | Potency [2] | Potency [3] | Potency [4] | Potency [17] | Potency [5] | Potency [6] | Potency [7] | Potency [8] | Potency [9] | Potency [10] | Potency [15] | outcome [11]

CCCCON=O
inactive: Potency [1] | Potency [2] | Potency [3] | Potency [4] | Potency [17] | Potency [5] | Potency [6] | Potency [7] | Potency [8] | Potency [14] | Potency [9] | Potency [10] | Potency [15] | outcome [11] | Potency [13]
